ATXN2 expr inh: Primary qHTS for Inhibitors of ATXN expression | HEK-293 ATXN2-luciferase reporter, luminescence, 24 h | Potency, µM (highest dose often 57 µM), for inactives: at the highest dose activity change, negative = inhibition, actives largely listed as inhibitors | 360,000 compounds, 0.72% hits; further: on the % scale 0 is the no-effect control and ±100 the full control effect; nearly all actives have a fitted effect of over 55% in size
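qHTS (up to 57 uM final) was run with 24 h compound exposure of reporter cells at 37 °C. Each well was multiplexed: SteadyGlo luminescence measured ATXN2-luciferase expression after a fluorogenic Gly-Phe-AFC viability readout (25 uM final).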
ATXN viability: Viability Counterscreen for Primary qHTS for Inhibitors of ATXN expression | AID 651635, 2014 | S2 cells (HEK-293 line with an ATXN2-luciferase reporter) viability, CellTiter-Fluor protease fluorescence, 24 h | 400,000 compounds, 0.49% hits | Potency, µM (doses to about 56.7 µM), usual class: cytotoxic; further: nearly all actives have a fitted effect of over 40% in size
RORgamma inh: qHTS for inhibitors of ROR gamma transcriptional activity. Potency, µM (top dose mostly 53.6 µM), without a hit: top-dose activity change, negative = inhibition, usual class: inhibitors. 310,000 compounds, 5.4% hits. Drosophila S2 Gal4-RORgamma UAS-luciferase reporter, 20 h. AID 2551, 2010. Nuclear receptor ROR-gamma (Mus musculus), P51450; further: on the % scale 0 is the no-effect control and ±100 the full control effect; nearly all actives have a fitted effect of over 60% in size
Target sequence (P51450 whole entry, looked up, the tested form may be a part): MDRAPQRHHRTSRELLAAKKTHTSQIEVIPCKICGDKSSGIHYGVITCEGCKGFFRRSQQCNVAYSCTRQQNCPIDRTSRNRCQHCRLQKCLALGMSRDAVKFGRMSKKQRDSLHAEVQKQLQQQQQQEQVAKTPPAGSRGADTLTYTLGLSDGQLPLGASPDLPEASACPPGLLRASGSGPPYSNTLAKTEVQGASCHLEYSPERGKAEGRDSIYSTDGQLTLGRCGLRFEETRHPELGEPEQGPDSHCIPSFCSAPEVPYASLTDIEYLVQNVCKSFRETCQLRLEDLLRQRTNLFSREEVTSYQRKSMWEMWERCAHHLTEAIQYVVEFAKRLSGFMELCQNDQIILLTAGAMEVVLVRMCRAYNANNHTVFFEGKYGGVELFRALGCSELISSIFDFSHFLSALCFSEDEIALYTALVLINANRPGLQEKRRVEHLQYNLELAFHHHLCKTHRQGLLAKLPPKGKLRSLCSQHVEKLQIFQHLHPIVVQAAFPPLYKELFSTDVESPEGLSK
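A Gal4/UAS one-hybrid system in insect cells: metallothionein-promoter Gal4–ROR gamma fusion plus Photinus luciferase reporter. Copper sulfate 700 uM final, 20 hr ambient incubation, luminescent detection after 10 min with reagent.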
HepG2 tox-1: qHTS for Inhibitors of TGF-b: Cytotox Counterscreen. 410,000 compounds, 0.76% hits. Potency, µM (doses to about 46.1 µM), for inactives: at the highest dose activity change, negative = cytotoxicity, actives largely listed as cytotoxic. HepG2 CAGA-GFP viability, ATP luminescence, 18 h
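HepG2 CAGA-GFP cells (1000/well, DMEM with 1% FBS) received compound, then TGF-beta at 500 pg/mL final, and were incubated 18 hours at 37 degrees C. Viability was read by CellTiter-Glo luminescence. Media-only wells were set as complete cell-killing and DMSO as no toxicity.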
TGFb inhibitor: qHTS for Inhibitors of TGF-b; HepG2 CAGA-GFP TGF-b/SMAD3 reporter, GFP fluorescence, 18 h; TGF-beta stimulated, 500 pg/mL final; AID 588855, 2011; 410,000 compounds, 1.2% hits; Potency, µM (highest dose often 46.1 µM), for inactives: top-dose activity, negative = inhibition, most hits filed as inhibitors; further: on the % scale 0 is the no-effect control and ±100 the full control effect; nearly all actives have a fitted effect of over 65% in size
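HEPG2 CAGA-GFP cells (1000/well, DMEM with 1% FBS) were pre-incubated 2 h at 37 degrees C, given compound by pin tool, then stimulated with TGF-beta at 500 pg/mL final for 18 h before per-cell GFP fluorescence imaging.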
Gal4-VP16 FLuc: VP16 counterscreen qHTS for inhibitors of ROR gamma transcriptional activity. Drosophila S2 Gal4-VP16 UAS-luciferase, luminescence, 20 h. Potency, µM (top dose mostly 53.6 µM), inactives show top-dose activity, negative = inhibition, usual class: inhibitors. 310,000 compounds, 3.5% hits. AID 2546, 2010;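 further: Gal4-VP16 expression switched on by copper sulfate through the metallothionein promoter; on the % scale 0 is the no-effect control and ±100 the full control effect; nearly all actives have a fitted effect of over 50% in size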
TGFb confirm: qHTS for Inhibitors of TGF-b: Confirmation of Cherry Picks; shares compounds with TGFb inhibitor; 1,600 compounds, 63% hits; HepG2 CAGA-GFP TGF-b reporter, GFP fluorescence, 18 h; cells stimulated with TGF-beta, 500 pg/mL; Potency, µM (highest dose often 46.1 µM), without a hit: at the top dose activity, negative = inhibition, actives largely listed as inhibitors; AID 720534, 2013; further: on the % scale 0 is the no-effect control and ±100 the full control effect; nearly all actives have a fitted effect of over 65% in size
HepG2 tox-2: qHTS for Inhibitors of TGF-b: Cytotox Counterscreen for Cherry Picks | Potency, µM (series often up to 46.1 µM), inactives show top-dose activity, negative = cytotoxicity, most hits filed as inhibitors | 1,600 compounds, 27% hits | HepG2 CAGA-GFP viability, ATP luminescence, 18 h; cells stimulated with TGF-beta, 500 pg/mL | AID 720535, 2013 | shares compounds with TGFb inhibitor; further: on the % scale 0 is the no-effect control and ±100 the full control effect; nearly all actives have a fitted effect of over 70% in size
CCL64 TGFb inh: qHTS for Inhibitors of TGF-b: CCL64 Cells Orthogonal Assay for Cherry Picks | shares compounds with TGFb inhibitor | CCL64 CAGA-GFP reporter, TGF-b stimulated, GFP fluorescence, 18 h | Potency, µM (highest dose often 46.1 µM), for the others: top-dose activity, negative = inhibition, most hits filed as inhibitors | 1,600 compounds, 41% hits; further: nearly all actives have a fitted effect of over 65% in size
TGFb COP inh: qHTS for Inhibitors of TGF-b: Hit Validation in HepG2 Cells using COP promoter; Potency, µM (series often up to 46.1 µM), for the others: at the highest dose activity, negative = inhibition, hits mostly inhibitors; 1,600 compounds, 3% hits; shares compounds with TGFb inhibitor; HepG2 COP-GFP TGF-b reporter, GFP fluorescence, 18 h; cells stimulated by added recombinant TGF-beta; AID 720537, 2013; further: nearly all actives have a fitted effect of over 70% in size
Starred values were filed as active, the others as inactive; i = inactive; ? = inconclusive; . = not tested or not shown; [ ] = another dose, or the depositor's remark. Most compounds without a hit are left out; they make up all but 6.1% or so of the library. The call rests on the fitted dose curve; in most records, active means well fitted curve in the direction sought with a large enough effect; inconclusive means small, poorly fitted or top-dose-only effect, or another doubt; inactive means no such curve, though single readings can be large; an effect the other way counts as inactive or inconclusive. Potency means the concentration at half of the fitted maximal effect.

SMILES	ATXN2 expr inh	ATXN viability	RORgamma inh	HepG2 tox-1	TGFb inhibitor	Gal4-VP16 FLuc	TGFb confirm	HepG2 tox-2	CCL64 TGFb inh	TGFb COP inh
C[C@]12c3[nH]c4cc(-c5ccco5)ccc4c3CCN1C(=O)[C@@H](CC(=O)NCCc1ccccn1)C[C@@H]2C(=O)N1CCCCC1	-23%	i	.	-2%	?	.	?	-21%	-27%	32%
CCN(CC)C(=O)[C@H]1C[C@H](CC(=O)NCc2cccc(C(F)(F)F)c2)C(=O)N2CCc3c([nH]c4cc(-c5ccco5)ccc34)[C@]12C	?	?	.	-38%	10µM*	.	9.2µM*	16µM*	12µM*	35%
CC(C)C(=O)NC(c1cccc([N+](=O)[O-])c1)c1ccc2cccnc2c1O (stereo not given)	2.7µM*	?	2.8µM*	6%	3.5µM*	2.5µM*	?	?	7.3µM*	19%
O=C(Nc1cccc(Cl)c1)Nc1cc(S(=O)(=O)N2CCCCC2)ccc1Cl	?	?	?	2%	10µM*	?	4.1µM*	?	4.6µM*	73%
COc1ccc(Cl)cc1NC(=O)Cn1c(=O)n(-c2ccc(C)cc2)c(=O)c2ccc(C(=O)NCc3ccccc3Cl)cc21	7%	i	.	-7%	?	.	.	.	.	.
CC(=O)c1cccc(NC(=O)/C=C/c2ccc([N+](=O)[O-])s2)c1	?	.	10µM*	-57%	7.1µM*	4.5µM*	4.1µM*	12µM*	2.1µM*	-2%
COc1ccc(C(=O)c2ccccc2)c(O)c1O	.	.	-37%	.	.	-5%	.	.	.	.
COC(=O)c1cc(S(N)(=O)=O)ccc1OC	7%	i	.	.	.	.	.	.	.	.
C(=N\N(Cc1ccccc1)c1ccccc1)/c1cccnc1	-28%	i	-21%	-12%	?	2%	.	.	.	.
N#Cc1ccc2c(c1)C[C@]1(c3ccsc3)Oc3c(c(=O)oc4ccccc34)C2O1	.	.	?	.	.	-4%[10 µM]	.	.	.	.
CCC1CN(CC(=O)NCc2n[nH]c3c2CCCCC3)Cc2cc(OC)ccc2O1 (stereo not given)	.	i	.	.	.	.	.	.	.	.
COc1ccc(-c2[nH]ncc2CN2CCC(O)(c3ccc(Cl)cc3)CC2)cc1	-38%	i	2%	-29%	6.3µM*	-4%	?	?	9.2µM*	87%
CCOC(=O)c1ccc(NC(=O)CSc2nc3ccccc3c(=O)n2CCC(=O)NC2CCCCC2)cc1	-4%	i	.	1%	-17%	.	.	.	.	.
COc1cc(Nc2nc(-c3ccccc3)c3cc(C)ccc3n2)cc(OC)c1OC	-11%	i	25%	-15%	11µM*	-2%	18µM*	?	-78%	51%
Cc1ccc(NC(=O)CSc2nn(-c3ccc(Cl)cc3)c(=S)s2)cc1S(=O)(=O)N(C)C	-33%	i	-15%[10 µM]	-16%	?	-8%	?	?	3%	12%
COCc1c(C(=O)N2CCCCCC2)cnn1-c1nccc(-c2cccs2)n1	.	i	.	.	.	.	.	.	.	.
CCCOC(=O)c1c(-c2ccccc2)c(-c2ccccc2)nn(C)c1=O	.	.	.	-29%	-72%	.	.	.	.	.
Oc1ccccc1-c1n[nH]c(-c2ccccc2O)n1	-19%	?	.	-61%	2.8µM*	.	?	?	?	4%
COc1cc2c(c(OC)c1OC)-c1c(cc3c(c1OC)OCO3)C[C@@H](C)[C@](C)(O)C2	.	i	.	.	.	.	.	.	.	.
O=C(NCCc1csc(-c2cccc(F)c2)n1)c1cccs1	-35%	i	.	-32%	-6%	.	.	.	.	.
CCc1nn2c(=O)cc(COc3ccc(/C=C(\C#N)C(=O)Nc4ccc(C)cc4)cc3)nc2s1	11%	i	.	-19%	-6%	.	.	.	.	.
COc1ccc(NS(=O)(=O)c2cc(Br)cc3c2N(C(=O)C2CC2)CC3)cc1OC	-4%	i	.	-12%	2%	.	.	.	.	.
Cc1ccc(NC(=O)CN2CCC(Cc3ccccc3)CC2)cc1S(=O)(=O)N(C)C	-14%	i	-12%	-17%	16µM*	3%	13µM*	?	?	84%
COc1ccc(OC)c(S(=O)(=O)Nc2cc(Cl)cc(Cl)c2)c1	-2%	i	?	0%	7.9µM*	-28%	21µM*	-8%	-27%	-15%
O=C(Nc1nc2ccc(F)cc2s1)C1CCN(S(=O)(=O)c2cc([N+](=O)[O-])ccc2Cl)CC1	?	i	?	3%	11µM*	5µM*	9.2µM*	?	9.2µM*	28%
SMILES	ATXN2 expr inh	ATXN viability	RORgamma inh	HepG2 tox-1	TGFb inhibitor	Gal4-VP16 FLuc	TGFb confirm	HepG2 tox-2	CCL64 TGFb inh	TGFb COP inh
Cc1ccn2c(=O)cc(COc3ccc(NC(=O)C(C)(C)C)cc3)nc2c1	.	.	.	7%	27%	.	.	.	.	.
O=C(CC12CC3CC(CC(C3)C1)C2)Nc1cccc2nc(NCCNCCO)ccc12	-4%	.	.	.	.	.	.	.	.	.
CCC(=O)NCc1cc(-c2nn(C)c(=O)c3ccccc23)ccc1C	0%	i	-12%	-7%	17%	-2%	.	.	.	.
Cc1ccc(NC(=O)C2(c3ccc([N+](=O)[O-])cc3)CCCC2)cc1	.	i	39%	1%	?	-3%	-28%	-9%	-10%	0%
CCCCNc1c(-c2ccc(OC)c(SC(C)CC)c2)nc2ccc(Cl)cn12 (stereo not given)	-20%	?	.	-6%	10µM*	.	?	-19%	?	-5%
C=C1C2=C(C(=O)N1OC)[C@@H](O)[C@@](C)(O)[C@@H](CCCCC)O2	-9%	?	.	-26%	13µM*	.	?	-2%	-7%	9%

Bioassay records from PubChem.
